From the supplement of paper PMC13094657
Structures can show the parent of a compound that is named as a salt. ± gives the standard deviation of the averaged measurements.

Experiments:
[1] = tested on: MDA-MB-231; assay: cell viability relative to vehicle unstimulated control (fraction); higher = more viable cells; conditions: pre-treatment time: 18 h then 24 h IFNg/TNF
[2] = tested on: MDA-MB-231; assay: kynurenine production, fold change vs DMSO IFNg/TNF control; higher = more kynurenine produced (less inhibition); conditions: pre-treatment time: 18 h then 24 h IFNg/TNF
How it was run: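 After trichloroacetic acid and p-dimethylaminobenzaldehyde treatment, supernatants were read at 492 nm, with 0–100 μM standards. These came from MDA-MB-231 cells (7 × 10^4/well, 96-well plates) pre-treated 18 h with natural products in 0.1% DMSO and then exposed 24 h to IFNγ (1 U/ml) and TNF (6.25 ng/ml) at 37°C. Values for kynurenine production are fold changes over same-plate cytokine-stimulated vehicle wells, averaged over duplicate plates in the first screening round.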
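For cell viability relative to vehicle unstimulated control in this document: viability of the cells left after supernatant collection, read with Deep Blue dye added for 4 h, as absorbance at 570 nm minus 600 nm.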

| Compound | cell viability [1] | kynurenine production [2] |
| --- | --- | --- |
| O=C(O)c1ccc(=O)[nH]c1 [6-hydroxynicotinic acid] (compound dose: 10 uM) | 0.951 ± 0.036 | 0.973 ± 0.098 |
| C=C1CC[C@H]2[C@@H](/C=C(\C)C(=O)[C@@]3(OC(C)=O)C[C@H](C)[C@H](OC(=O)Cc4ccccc4)[C@@H]3[C@H]1OC(C)=O)C2(C)C [Deoxy euphorbia factor L1] (compound dose: 10 uM) | 1.07 ± 0.074 | 0.9513 ± 0.0042 |
| CC(=O)O[C@H]1C[C@H](O[C@H]2[C@@H](O)C[C@H](O[C@H]3[C@@H](O)C[C@H](O[C@H]4CC[C@@]5(C)[C@H](CC[C@@H]6[C@@H]5C[C@@H](O)[C@]5(C)[C@@H](C7=CC(=O)OC7)CC[C@]65O)C4)O[C@@H]3C)O[C@@H]2C)O[C@H](C)[C@H]1O[C@@H]1O[C@H](CO)[C@@H](O)[C@H](O)[C@H]1O [Lanatoside C] (compound dose: 10 uM) | 0.607 ± 0.021 | 0.149 ± 0.015 |
| C=C1[C@H](OC(C)=O)[C@@H](OC(=O)c2ccccc2)[C@@H](OC(C)=O)C(C)(C)[C@H]2O[C@](O)([C@@H](C)C2=O)[C@@]2(OC(C)=O)C[C@H](C)[C@H](OC(C)=O)[C@@H]2[C@H]1OC(C)=O [Kansuinine A] (compound dose: 10 uM) | 0.934 ± 0.028 | 0.709 ± 0.031 |
| CO[C@H]1CCN2[C@@H]3C=CC4=CC(=O)O[C@]4(C3)[C@@H]2C1 [Securitinine] (compound dose: 10 uM) | 0.983 ± 0.035 | 0.734 ± 0.084 |
| COc1cc2c(c(OC)c1OC)-c1ccc(OC)c(=O)cc1[C@@H](NC(C)=O)CC2 [Colchicine] (compound dose: 10 uM) | 0.802 ± 0.097 | 0.234 ± 0.046 |
| CC(C)(C)[C@]1(O)CC2OC(=O)CC23C(=O)OC2OC(=O)[C@H](O)C231 (some centres undefined) [Bilobalide] (compound dose: 10 uM) | 1.01 ± 0.015 | 0.774 ± 0.031 |
| C=C1CCC2C(/C=C(\C)C(=O)C3(OC(C)=O)CC(C)C(OC(=O)c4ccccc4)C3C1OC(C)=O)C2(C)C (centres undefined) [Euphorbia factor L3] (compound dose: 10 uM) | 1.05 ± 0.019 | 0.89 ± 0.11 |
| CC(=O)OC[C@]12[C@H](OC(C)=O)[C@H](OC(C)=O)[C@@H]3[C@@H](OC(C)=O)[C@@]14O[C@@]3(C)COC(=O)c1cccnc1CCC(C)C(=O)O[C@@H]([C@H](OC(=O)c1ccco1)[C@@H]2OC(C)=O)[C@]4(C)O (some centres undefined) [Wilforgine] (compound dose: 10 uM) | 1.02 ± 0.14 | 1.04 ± 0.077 |
| CN1C2CCC1CC(O)C2 (centres undefined) [Tropine] (compound dose: 10 uM) | 0.938 ± 0.13 | 0.902 ± 0.2 |
| CC(=O)OC12COC1CC(O)C1(C)C(=O)C(O)C3=C(C)C(O)CC(O)(C(OC(=O)c4ccccc4)C21)C3(C)C (centres undefined) [10-Deacetylbaccatin III] (compound dose: 10 uM) | 0.999 ± 0.017 | 0.849 ± 0.18 |
| C=C1CC[C@H]2[C@@H](/C=C(\C)C(=O)[C@@]3(O)C[C@H](C)[C@H](O)[C@@H]3[C@@H]1O)C2(C)C [Lathyrol] (compound dose: 10 uM) | 1.08 ± 0.11 | 0.849 ± 0.095 |
| COc1cc([C@@H]2c3cc4c(cc3C[C@H]3COC(=O)[C@@H]32)OCO4)cc(OC)c1OC [4-deoxypodophyllotoxin] (compound dose: 10 uM) | 0.814 ± 0.042 | 0.623 ± 0.19 |
| CN1[C@@H]2C[C@@H](OC(=O)[C@H](CO)c3ccccc3)C[C@H]1[C@@H]1O[C@@H]12 [Scopolamine hydrobromide] (compound dose: 10 uM) | 0.983 ± 0.025 | 0.811 ± 0.067 |
| CCCCCCCCCCCCCC(=O)O[C@@H]1[C@@H](C)[C@@]2(O)[C@@H](C=C(CO)C[C@]3(O)C(=O)C(C)=C[C@@H]23)[C@@H]2C(C)(C)[C@]12OC(C)=O [Phorbol 12-Myristate 13-Acetate] (compound dose: 10 uM) | 1.09 ± 0.038 | 1.01 ± 0.21 |
| CC(C)C1=CC(=O)[C@@](C)(C2[C@H](O)C[C@@]3(C)[C@@H]4CC=C5[C@@H](CC[C@@H](OC6OCC(O)C(O)C6OC6OC(C)C(O)C(O)C6O)C5(C)C)[C@]4(C)C(=O)C[C@]23C)O1 (some centres undefined) [Picfeltarraenin IA] (compound dose: 10 uM) | 0.9887 ± 0.0091 | 0.901 ± 0.11 |
| CC(=O)O[C@@]12C[C@@H](C)[C@@]3(O)[C@@H](C=C(CO)C[C@]4(O)C(=O)C(C)=C[C@@H]34)[C@@H]1C2(C)C [Prostratin] (compound dose: 10 uM) | 1.31 ± 0.36 | 0.737 ± 0.025 |
